Measurements: PubChem BioAssay (EPA / NIEHS)
Where “and” joins values, the source holds several entries; their conditions need not be identical. Equal values may be shown once. Records with an inconclusive call do not appear. The source holds several records for some structures; these can differ, active in one and inactive in another. Calls of active or inactive are those of the source. The calls were made as follows, unless noted: active = hit-call score of the fitted dose curve at least 0.9, where 1 is the maximum; inactive = score below 0.9.

Columns and labels:
[1] = biological target: Estrogen-related receptor gamma (Homo sapiens) (UniProt P62508); test: ATG_ERRg_TRANS: Attagene TRANS-FACTORIAL HepG2 Assay for human Estrogen-Related Receptor gamma (ERRg) (AID 2282977; active = hit-call score of the fitted dose curve at least 0.9, where 1 is the maximum;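 also: hits increase reporter signal over DMSO so potencies reflect activators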); details: HepG2 Attagene TRANS reporter, ERRg transactivation
Sequence of Estrogen-related receptor gamma (Homo sapiens) (P62508 whole entry, looked up, the tested form may be a part): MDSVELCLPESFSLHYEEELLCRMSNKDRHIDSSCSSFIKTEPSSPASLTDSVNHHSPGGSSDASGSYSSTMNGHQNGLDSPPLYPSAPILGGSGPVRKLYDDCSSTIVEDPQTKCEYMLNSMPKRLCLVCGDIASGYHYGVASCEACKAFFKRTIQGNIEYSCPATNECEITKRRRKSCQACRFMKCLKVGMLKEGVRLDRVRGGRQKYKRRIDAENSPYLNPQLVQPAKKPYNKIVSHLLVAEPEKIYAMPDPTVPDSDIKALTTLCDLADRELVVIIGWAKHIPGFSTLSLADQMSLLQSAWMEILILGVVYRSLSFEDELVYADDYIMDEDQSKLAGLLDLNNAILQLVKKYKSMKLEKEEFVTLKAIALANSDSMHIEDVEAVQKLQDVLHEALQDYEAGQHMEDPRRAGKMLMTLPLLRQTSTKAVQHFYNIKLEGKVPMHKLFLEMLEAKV
In short: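 HepG2 cells transiently transfected with multiplexed GAL4-UAS reporter units and chimeric NR-Gal4 constructs were exposed to test chemicals for 24 h. Reporter mRNA was measured by RT-PCR, 6-FAM primer extension, HpaI digestion and capillary electrophoresis; gain-of-signal versus DMSO.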

[2] = biological target: Glucocorticoid receptor (Homo sapiens) (UniProt P04150); test: ATG_GR_TRANS: Attagene TRANS-FACTORIAL HepG2 Assay for human Glucocorticoid Receptor (GR) (AID 2282978; active = hit-call score of the fitted dose curve at least 0.9, where 1 is the maximum;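 also: activators score as hits since higher reporter transcript over DMSO is fitted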); details: HepG2 Attagene TRANS GR reporter, mRNA transcription
Sequence of Glucocorticoid receptor (Homo sapiens) (P04150 whole entry, looked up, the tested form may be a part): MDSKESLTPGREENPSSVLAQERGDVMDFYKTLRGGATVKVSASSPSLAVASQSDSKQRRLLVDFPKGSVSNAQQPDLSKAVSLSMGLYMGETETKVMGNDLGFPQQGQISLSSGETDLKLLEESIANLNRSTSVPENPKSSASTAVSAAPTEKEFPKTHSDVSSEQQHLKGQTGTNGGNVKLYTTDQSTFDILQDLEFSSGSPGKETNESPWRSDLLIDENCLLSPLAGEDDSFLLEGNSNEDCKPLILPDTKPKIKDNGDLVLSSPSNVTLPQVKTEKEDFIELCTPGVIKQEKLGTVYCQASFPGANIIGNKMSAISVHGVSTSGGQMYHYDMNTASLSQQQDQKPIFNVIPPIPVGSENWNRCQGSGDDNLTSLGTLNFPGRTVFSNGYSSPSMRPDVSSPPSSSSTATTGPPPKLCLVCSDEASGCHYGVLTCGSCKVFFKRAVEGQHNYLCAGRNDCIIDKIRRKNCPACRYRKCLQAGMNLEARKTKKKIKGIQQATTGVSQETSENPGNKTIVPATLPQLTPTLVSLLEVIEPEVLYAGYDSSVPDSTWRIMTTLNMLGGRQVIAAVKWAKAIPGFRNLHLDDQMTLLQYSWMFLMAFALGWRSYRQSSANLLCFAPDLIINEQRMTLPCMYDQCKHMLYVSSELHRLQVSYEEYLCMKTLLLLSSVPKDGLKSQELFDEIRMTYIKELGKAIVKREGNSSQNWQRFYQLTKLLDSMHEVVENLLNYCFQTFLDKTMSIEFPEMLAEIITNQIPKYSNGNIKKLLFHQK
In short: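 HepG2 transient transfection, multiple reporter units, GAL4-UAS under NR-GAL4 chimera control. 24 h treatment. Reporter mRNA by RT-PCR/CE fluorescence, DMSO as negative control.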

[3] = biological target: Bile acid receptor (Homo sapiens) (UniProt Q96RI1); test: ATG_FXR_TRANS: Attagene TRANS-FACTORIAL HepG2 Assay for Farnesoid X Receptor (FXR) (AID 2282979; active = hit-call score of the fitted dose curve at least 0.9, where 1 is the maximum;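 also: hits raise reporter mRNA above DMSO so AC50 marks FXR activation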); details: HepG2 Attagene TRANS FXR-GAL4 reporter transcription
Sequence of Bile acid receptor (Homo sapiens) (Q96RI1 whole entry, looked up, the tested form may be a part): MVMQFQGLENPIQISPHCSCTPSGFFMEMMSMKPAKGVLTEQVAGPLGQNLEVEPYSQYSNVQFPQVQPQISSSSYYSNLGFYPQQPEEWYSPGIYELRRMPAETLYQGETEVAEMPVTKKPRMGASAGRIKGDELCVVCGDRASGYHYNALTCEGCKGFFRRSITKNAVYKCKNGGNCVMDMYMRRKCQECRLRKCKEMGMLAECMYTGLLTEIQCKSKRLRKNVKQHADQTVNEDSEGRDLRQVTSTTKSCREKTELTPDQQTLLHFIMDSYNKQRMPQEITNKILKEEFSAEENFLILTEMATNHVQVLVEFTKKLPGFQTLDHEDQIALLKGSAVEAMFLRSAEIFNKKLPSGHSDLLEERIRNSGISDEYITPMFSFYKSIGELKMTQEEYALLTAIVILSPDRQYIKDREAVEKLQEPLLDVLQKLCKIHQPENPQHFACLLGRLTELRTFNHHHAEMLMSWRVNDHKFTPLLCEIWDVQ
In short: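 Reporter transcripts from transfected HepG2 cells were measured 24 h after dosing, using RT-PCR with capillary electrophoresis of 6-FAM-labelled fragments. The read-out reflects activity of exogenous FXR-Gal4 chimera on GAL4-UAS units, with induction relative to DMSO.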

[4] = biological target: Oxysterols receptor LXR-alpha (Homo sapiens) (UniProt Q13133); test: ATG_LXRa_TRANS: Attagene TRANS-FACTORIAL HepG2 Assay for human Liver X Receptor alpha (LXRa) (AID 2282980; active = hit-call score of the fitted dose curve at least 0.9, where 1 is the maximum); details: HepG2 Attagene TRANS reporter, LXRa transactivation
Sequence of Oxysterols receptor LXR-alpha (Homo sapiens) (Q13133 whole entry, looked up, the tested form may be a part): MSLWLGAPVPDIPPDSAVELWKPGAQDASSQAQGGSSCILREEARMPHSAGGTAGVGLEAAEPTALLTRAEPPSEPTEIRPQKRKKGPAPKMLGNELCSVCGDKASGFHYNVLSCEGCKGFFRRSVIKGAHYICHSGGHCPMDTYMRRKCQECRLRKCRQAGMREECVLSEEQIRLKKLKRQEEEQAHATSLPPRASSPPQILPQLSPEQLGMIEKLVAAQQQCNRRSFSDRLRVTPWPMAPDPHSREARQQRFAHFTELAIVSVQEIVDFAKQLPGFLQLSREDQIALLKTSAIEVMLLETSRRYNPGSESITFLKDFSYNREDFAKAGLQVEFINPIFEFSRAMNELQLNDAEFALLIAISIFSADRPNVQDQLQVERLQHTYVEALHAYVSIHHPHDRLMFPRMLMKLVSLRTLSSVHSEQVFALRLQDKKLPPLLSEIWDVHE
In short: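 Chemical-induced reporter mRNA measured by RT-PCR with fluorescent labelling and capillary electrophoresis after 24 h dosing of transiently transfected HepG2 cells expressing exogenous NR-Gal4 chimeras; increases scored against DMSO baseline.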

[5] = biological target: Oxysterols receptor LXR-beta (Homo sapiens) (UniProt P55055); test: ATG_LXRb_TRANS: Attagene TRANS-FACTORIAL HepG2 Assay for human Liver X Receptor beta (LXRb) (AID 2282981; active = hit-call score of the fitted dose curve at least 0.9, where 1 is the maximum); details: HepG2 Attagene TRANS GAL4-LXRb reporter, mRNA
Sequence of Oxysterols receptor LXR-beta (Homo sapiens) (P55055 whole entry, looked up, the tested form may be a part): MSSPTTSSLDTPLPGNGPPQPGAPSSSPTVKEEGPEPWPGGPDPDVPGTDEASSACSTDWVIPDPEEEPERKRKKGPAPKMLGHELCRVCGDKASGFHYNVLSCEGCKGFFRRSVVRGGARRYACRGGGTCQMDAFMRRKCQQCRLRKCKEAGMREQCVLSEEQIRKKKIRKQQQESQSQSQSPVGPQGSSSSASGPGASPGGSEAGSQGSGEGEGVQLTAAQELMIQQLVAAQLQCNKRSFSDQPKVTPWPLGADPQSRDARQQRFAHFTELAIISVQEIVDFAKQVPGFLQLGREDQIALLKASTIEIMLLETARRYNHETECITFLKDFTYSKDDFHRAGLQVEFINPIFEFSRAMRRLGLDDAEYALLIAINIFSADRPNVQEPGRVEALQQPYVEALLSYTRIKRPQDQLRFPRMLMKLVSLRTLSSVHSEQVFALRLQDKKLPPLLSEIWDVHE
In short: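 HepG2 cells transiently transfected with multiple reporter transcription units carrying chimeric NR-Gal4 proteins acting on GAL4-UAS reporters; compound exposure 24 h. Reporter mRNA quantified by RT-PCR, 6-FAM labelling, HpaI digestion and capillary electrophoresis; gain of signal versus DMSO.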

[6] = biological target: Hepatocyte nuclear factor 4-alpha (Homo sapiens) (UniProt P41235); test: ATG_HNF4a_TRANS: Attagene TRANS-FACTORIAL HepG2 Assay for human Hepatocyte Nuclear Factor 4 alpha (HNF4a) (AID 2282982; active = hit-call score of the fitted dose curve at least 0.9, where 1 is the maximum); details: HepG2 HNF4a transactivation reporter, mRNA readout
In short: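 HepG2 cells transiently transfected with multiplexed GAL4-UAS reporter units responsive to chimeric NR-GAL4 proteins; compound exposure 24 h. Reporter mRNA quantified by RT-PCR, 6-FAM labelling, HpaI digestion and capillary electrophoresis; gain of signal versus DMSO baseline.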

[7] = ATG_M_32_TRANS: Attagene TRANS-FACTORIAL HepG2 Assay for M32 Transcription Factor (Internal Marker) (AID 2282984; active = hit-call score of the fitted dose curve at least 0.9, where 1 is the maximum;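 also: transcript level of a background control reporter unit measured by RT-PCR and capillary electrophoresis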); details: HepG2 Attagene TRANS M32 internal marker reporter
In short: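 HepG2 cells transiently transfected with multiple GAL4-UAS reporter transcription units, dosed for 24 hours; reporter mRNA quantified by RT-PCR, 6-FAM primer extension, HpaI digestion and capillary electrophoresis. Gain-of-signal fitted versus DMSO baseline; internal background-control marker.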

[8] = biological target: Transcriptional activator Myb (Homo sapiens) (UniProt P10242); test: ATG_Myb_CIS: Attagene CIS-FACTORIAL HepG2 Assay for human Myeloblastosis (Myb) Proto-Oncogene Transcription Factor (AID 2282986); details: HepG2 Attagene CIS-FACTORIAL Myb reporter transcription; actives raise or lower the signal
Sequence of Transcriptional activator Myb (Homo sapiens) (P10242 whole entry, looked up): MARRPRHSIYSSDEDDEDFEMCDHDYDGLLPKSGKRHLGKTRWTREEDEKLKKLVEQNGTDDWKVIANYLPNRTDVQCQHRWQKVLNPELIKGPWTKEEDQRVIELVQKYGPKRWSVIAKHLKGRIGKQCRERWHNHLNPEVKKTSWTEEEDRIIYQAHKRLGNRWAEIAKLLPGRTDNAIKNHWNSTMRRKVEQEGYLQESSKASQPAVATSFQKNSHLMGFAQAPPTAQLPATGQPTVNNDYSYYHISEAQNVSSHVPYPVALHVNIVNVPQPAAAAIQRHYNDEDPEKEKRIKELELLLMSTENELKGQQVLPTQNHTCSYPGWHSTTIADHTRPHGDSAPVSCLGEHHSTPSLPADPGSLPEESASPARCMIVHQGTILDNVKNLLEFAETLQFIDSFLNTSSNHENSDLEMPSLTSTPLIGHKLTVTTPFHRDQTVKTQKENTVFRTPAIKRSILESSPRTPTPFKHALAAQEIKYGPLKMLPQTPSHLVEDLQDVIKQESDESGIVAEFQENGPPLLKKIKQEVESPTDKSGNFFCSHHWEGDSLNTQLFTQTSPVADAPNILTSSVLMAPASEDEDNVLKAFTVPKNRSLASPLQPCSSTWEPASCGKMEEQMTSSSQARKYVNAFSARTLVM
In short: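 Multiplexed cis-reporter system in HepG2: transient transfection, 24 h treatment, mRNA readout by RT-PCR and capillary electrophoresis. Both increases and decreases are scored versus DMSO negative control.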

[9] = biological target: Nuclear respiratory factor 1 (Homo sapiens) (UniProt Q16656); test: ATG_NRF1_CIS: Attagene CIS-FACTORIAL HepG2 Assay for human Nuclear Respiratory Factor 1 (NRF1) Orphan Gene (AID 2282987); details: HepG2 NRF1 cis-element reporter, Attagene multiplex; actives raise or lower the signal
In short: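 Endogenous factor activity was captured via cis-element-driven reporter transcripts in HepG2 cells. Following 24 h chemical treatment, transcripts were quantified by RT-PCR and capillary electrophoresis.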

[10] = ATG_NFI_CIS: Attagene CIS-FACTORIAL HepG2 Assay for human Nuclear Factor I (NFI) (AID 2282989); details: HepG2 cis-regulatory reporter, NFI response element transcription; actives raise or lower the signal
In short: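 Reporter transcription driven by endogenous transcription factors in HepG2 cells; 24 h treatment. Quantitation by labelled RT-PCR fragments on capillary electrophoresis, gain- or loss-of-signal relative to DMSO.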

[11] = biological target: Myc proto-oncogene protein (Homo sapiens) (UniProt P01106); test: ATG_Myc_CIS: Attagene CIS-FACTORIAL HepG2 Assay for human Myelocytomatosis (Myc) Proto-Oncogene Transcription Factor (AID 2282990); details: HepG2, Attagene cis-reporter transcription factor activity; actives raise or lower the signal
Sequence of Myc proto-oncogene protein (Homo sapiens) (P01106 whole entry, looked up): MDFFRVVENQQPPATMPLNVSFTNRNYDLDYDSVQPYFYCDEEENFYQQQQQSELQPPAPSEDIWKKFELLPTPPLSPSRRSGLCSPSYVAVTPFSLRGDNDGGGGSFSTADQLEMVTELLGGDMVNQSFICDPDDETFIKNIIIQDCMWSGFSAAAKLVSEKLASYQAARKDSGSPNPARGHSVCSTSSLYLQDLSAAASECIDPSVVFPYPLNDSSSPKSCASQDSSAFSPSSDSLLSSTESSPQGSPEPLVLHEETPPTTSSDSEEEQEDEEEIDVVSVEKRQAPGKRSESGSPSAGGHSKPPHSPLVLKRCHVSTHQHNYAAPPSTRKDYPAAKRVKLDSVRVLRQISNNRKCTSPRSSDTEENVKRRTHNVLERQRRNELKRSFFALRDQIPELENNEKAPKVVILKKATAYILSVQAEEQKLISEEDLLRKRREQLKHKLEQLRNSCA
In short: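 HepG2 cells transiently transfected with multiple cis-promoter-driven reporter transcription units, so endogenous TF activity is read. After 24 h compound exposure, reporter mRNA was quantified by RT-PCR, 6-FAM labelling, HpaI digestion and capillary electrophoresis; bidirectional fit versus DMSO.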

[12] = ATG_NRF2_ARE_CIS: Attagene CIS-FACTORIAL HepG2 Assay for human Nuclear Factor Erythroid 2 Related Factor 2 (NFR2) response to Antioxidant Response Elements (ARE) (AID 2282992); details: HepG2 Attagene ARE/NRF2 reporter, transcription factor activity; actives raise or lower the signal;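 as to AC50: reporter mRNA level measured by RT-PCR and capillary electrophoresis fluorescence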
In short: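 Transient MRTU transfection of HepG2; 24 h compound exposure; TriZol RNA, RT with oligo(dT), PCR, 6-FAM primer extension, HpaI cut, CE. Bidirectional fit vs DMSO.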

[13] = ATG_Oct_MLP_CIS: Attagene CIS-FACTORIAL HepG2 Assay for human Octamer-Binding Transcription Factor (Oct) (AID 2282993); details: HepG2 Attagene cis-factorial Oct reporter, mRNA; actives raise or lower the signal
In short: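 Transfected HepG2 cells, 24 h treatment. Reporter mRNA quantified by RT-PCR–capillary electrophoresis; bidirectional fitting against DMSO.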

[14] = biological target: Cellular tumor antigen p53 (Homo sapiens) (UniProt P04637); test: ATG_p53_CIS: Attagene CIS-FACTORIAL HepG2 Assay for human p53 Transcription Factor (AID 2282994); details: HepG2 p53 cis-element reporter, Attagene mRNA; actives raise or lower the signal
Sequence of Cellular tumor antigen p53 (Homo sapiens) (P04637 whole entry, looked up): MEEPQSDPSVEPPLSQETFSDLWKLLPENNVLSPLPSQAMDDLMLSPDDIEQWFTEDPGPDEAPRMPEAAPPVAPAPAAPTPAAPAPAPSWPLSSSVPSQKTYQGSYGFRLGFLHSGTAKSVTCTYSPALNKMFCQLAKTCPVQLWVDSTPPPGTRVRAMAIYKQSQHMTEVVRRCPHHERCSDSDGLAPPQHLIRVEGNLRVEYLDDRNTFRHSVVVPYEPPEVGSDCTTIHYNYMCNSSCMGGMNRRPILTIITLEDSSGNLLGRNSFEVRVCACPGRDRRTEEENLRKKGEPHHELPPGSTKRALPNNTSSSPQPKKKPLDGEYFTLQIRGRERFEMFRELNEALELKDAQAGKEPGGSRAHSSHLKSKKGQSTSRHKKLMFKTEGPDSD
In short: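 HepG2, transient MRTU transfection (cis promoter elements, endogenous TFs); 24 h dosing; RNA isolation, RT-PCR, 6-FAM primer extension, HpaI digest, CE fluorescence; bidirectional fit vs DMSO.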

[15] = BSK_3C_TissueFactor: BioMAP Diversity Plus: 3C Assay for Tissue Factor Biomarker Activity (AID 2282997); details: BioMAP 3C HUVEC, tissue factor biomarker readout; actives raise or lower the signal
In short: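 Dosing of human umbilical vein endothelial cells preceded a 24 h incubation. Tissue Factor was then read by ELISA, with increases and decreases both scored relative to DMSO controls.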

[16] = BSK_3C_uPAR: BioMAP Diversity Plus: 3C Assay for Urokinase-type plasminogen activator receptor (uPAR) Biomarker Activity (AID 2282998); details: BioMAP 3C HUVEC, uPAR biomarker ELISA; actives raise or lower the signal
In short: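 Readout: ELISA for surface uPAR. System: human umbilical vein endothelial primary cells, 24 h after chemical exposure. Analysis: bidirectional fit, DMSO baseline.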

[17] = BSK_3C_VCAM1: BioMAP Diversity Plus: 3C Assay for Vascular cell adhesion molecule 1 (VCAM1) Biomarker Activity (AID 2282999); details: BioMAP 3C HUVEC, VCAM1 ELISA, cytokine-stimulated; actives raise or lower the signal
In short: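 Human umbilical vein endothelial cells were dosed with compound for 24 h, after which cell-surface VCAM-1 was quantified by ELISA. Bidirectional curve fitting used DMSO as negative control and activity baseline.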

[18] = ATG_NF_kB_CIS: Attagene CIS-FACTORIAL HepG2 Assay for human Nuclear Factor Kappa B (NF-kB) (AID 2282991); details: HepG2 Attagene cis-factorial NF-kB reporter mRNA; actives raise or lower the signal
In short: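 After 24 h compound incubation, transfected HepG2 cells yield total RNA; reporter cDNA is PCR-amplified, end-labelled with 6-FAM, HpaI-digested and analysed on a genetic analyser. Endogenous factor activity, DMSO-referenced bidirectional fit.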

[19] = biological target: Nuclear receptor subfamily 4 group A member 2 (Homo sapiens) (UniProt P43354); test: ATG_NURR1_TRANS: Attagene TRANS-FACTORIAL HepG2 Assay for human Nuclear Receptor Related Protein 1 (NURR1) (AID 2282985; active = hit-call score of the fitted dose curve at least 0.9, where 1 is the maximum); details: HepG2 Attagene TRANS reporter, mRNA readout
Sequence of Nuclear receptor subfamily 4 group A member 2 (Homo sapiens) (P43354 whole entry, looked up, the tested form may be a part): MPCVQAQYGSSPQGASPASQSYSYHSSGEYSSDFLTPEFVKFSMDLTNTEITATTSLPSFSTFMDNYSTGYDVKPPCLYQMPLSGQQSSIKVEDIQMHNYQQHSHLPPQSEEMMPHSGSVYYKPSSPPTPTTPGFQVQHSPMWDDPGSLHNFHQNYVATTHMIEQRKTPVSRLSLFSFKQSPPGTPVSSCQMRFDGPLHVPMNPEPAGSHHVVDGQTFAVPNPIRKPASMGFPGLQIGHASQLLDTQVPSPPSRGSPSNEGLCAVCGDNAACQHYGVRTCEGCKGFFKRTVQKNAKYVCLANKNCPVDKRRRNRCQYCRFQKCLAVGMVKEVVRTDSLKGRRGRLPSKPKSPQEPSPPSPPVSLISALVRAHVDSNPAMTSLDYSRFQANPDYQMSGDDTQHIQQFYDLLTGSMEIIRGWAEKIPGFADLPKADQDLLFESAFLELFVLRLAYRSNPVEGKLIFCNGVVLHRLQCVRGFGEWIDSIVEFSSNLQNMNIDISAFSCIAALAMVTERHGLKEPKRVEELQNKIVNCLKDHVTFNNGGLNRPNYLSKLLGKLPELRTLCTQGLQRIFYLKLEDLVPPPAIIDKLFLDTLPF
In short: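 HepG2 cells transiently transfected with GAL4-UAS reporter units and chimeric NR-Gal4 constructs; chemical exposure 24 h. Reporter mRNA quantified by RT-PCR, fluorescent labelling and capillary electrophoresis; gain of signal fitted relative to DMSO baseline.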

[20] = ATG_M_06_TRANS: Attagene TRANS-FACTORIAL HepG2 Assay for M06 Transcription Factor (Internal Marker) (AID 2282983; active = hit-call score of the fitted dose curve at least 0.9, where 1 is the maximum;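 also: reporter transcript level by RT-PCR then capillary electrophoresis fluorescence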); details: HepG2 Attagene TRANS M06 internal marker reporter
In short: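 Cells: HepG2, transient multi-reporter transfection. Exposure: 24 h. Detection: RT-PCR, 6-FAM labelling, HpaI digestion (2 h, 37 °C), capillary electrophoresis. Baseline: DMSO.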

Measured: AC50

C[Si](C)(C)C(F)(F)C(F)(F)C(F)(F)F
inactive: [1] | [2] | [3] | [4] | [5] | [6] | [7] | [8] | [10] | [11] | [18] | [12] | [13] | [14] | [15] | [16] | [17]

OC(O)(C(F)C(O)(O)C(F)(F)F)C(F)(F)F
active: [19] 31.5 µM and 19.1 µM | [10] 52.4 µM and 51.5 µM | [18] 16.6 µM and 7.74 µM | [12] 39.4 µM | [14] 28.4 µM and 21.2 µM | [15] 13.6 µM | [16] 15.2 µM
inactive: [1] | [2] | [3] | [4] | [6] | [7] | [8] | [11] | [12] | [13] | [15] | [16] | [17]

CC(C)C(=O)Nc1ccc([N+](=O)[O-])c(C(F)(F)F)c1
inactive: [1] | [3] | [4] | [5] | [6] | [20] | [8] | [9] | [10] | [11] | [15] | [16] | [17]
active: [12] 25.3 µM | [13] 26.1 µM

CCCOc1ccc(S(=O)(=O)N2CCN(CC)CC2)cc1-c1nc2c(CC)n(Cc3ccccn3)nc2c(=O)[nH]1
inactive: [1] | [2] | [3] | [5] | [7] | [19] | [8] | [10] | [11] | [13] | [15] | [16] | [17]
active: [18] 51 µM | [12] 43 µM

COc1cc(C(C)C)c2c(c1)S(=O)(=O)N(COc1cc(=O)n3cccc(OCCN4CCCCC4)c3n1)C2=O
active: [3] 4.68 µM | [10] 3.64 µM | [11] 2.75 µM | [18] 10.3 µM | [12] 1.29 µM | [13] 4.34 µM | [16] 2.89 µM | [17] 5.38 µM
inactive: [2] | [6] | [7] | [19] | [8] | [15]

COc1cc2c(c(OC)c1OC)-c1ccc(OC)c(=O)cc1[C@@H](NC(C)=O)CC2
active: [9] 257 nM | [16] 0.149 µM | [17] 0.404 µM
inactive: [2] | [3] | [4] | [5] | [8] | [10] | [11] | [18] | [12] | [13] | [15]

CCCCCOC(C)=O
inactive: [2] | [7] | [19] | [8] | [10] | [11] | [18] | [12] | [13] | [15] | [16] | [17]
